Source: PubChem BioAssay (National Center for Advancing Translational Sciences (NCATS))
Hits are enriched below; roughly 2.3% of the tested compounds scored in any of these assays.
FUS yeast rescue – rescues growth of FUS-expressing yeast. S. cerevisiae FUS-expressing, growth rescue, OD600, 24 h. Potency, µM (doses to about 76.6 µM), actives largely listed as activators. hit rate 0.24% among 390,000;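 further: potency means the concentration at half of the fitted maximal effect; plate controls were DMSO vehicle for no effect and reference control for full effect; nearly all actives have a fitted effect of over 55% in size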
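S. cerevisiae expressing FUS from galactose induction served as the toxicity model. Growth after 24hr at 30C, read as absorbance at 600 nm, indicates suppression of toxicity; compounds dosed at several concentrations.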
TRPV1 ag – human TRPV1 agonism; AID 540275; hit rate 0.19% among 320,000; TRPV1-expressing cells, Fluo-8 calcium influx, agonist mode; activation, % at 8.33 µM; in the data active means activation above about 80%; inconclusive means between about 30% and that limit; further: 0% is about no effect
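Cells expressing TRPV1 were dye-loaded with Fluo-8 and read kinetically: 10 s baseline, 3 min after compound (agonist portion), then 2 min after EC20 capsaicin (allosteric enhancer portion). Calcium-bound dye fluorescence at 480/520 nm.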
Giardia killer – Giardia lamblia killing; Giardia lamblia trophozoite viability; activity change, % at 7.66 µM, hits read low; hit rate 0.15% among 340,000; AID 540267; in the data active means activity change below about -80%; inconclusive means between about -30% and that limit;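 further: parasites exposed to compound for two days anaerobically before the ATP read; on the % scale 0 is the no-effect control and ±100 the full control effect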
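Trophozoites 100 cells/well + cpd; 48 hrs, 37 deg C, anaerobic. ATPLite 1-Step added, 15-30 min RT, luminescence read (ATP-based viability).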
TRPV1 PAM – potentiators of human vanilloid receptor 1 (TRPV1); Q8NER1; TRPV1-expressing cells, Fluo-8 calcium influx, capsaicin EC20 potentiation; potentiation, % at 8.33 µM; hit rate 0.02% among 320,000; in the data active means potentiation above about 80%; inconclusive means between about 30% and that limit; further: 0% is about no effect
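Fluo-8 calcium influx in TRPV1-expressing cells, kinetic read (ex 480/em 520 nm). Compound added and read 3 min for agonist activity, followed by capsaicin at EC20 final and 2 min further read for enhancement.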
ELG1 repair inh – ELG1-dependent DNA repair inhibition. HEK293T ELG1-luciferase reporter, luminescence, 16 h; DNA damage induced by 5-fluorouridine. Potency, µM (series often up to 46.1 µM), for the others: at the highest dose activity change, negative = inhibition, most hits filed as inhibitors. hit rate 2.3% among 330,000. AID 504467; further: potency means the concentration at half of the fitted maximal effect; on the % scale 0 is the no-effect control and ±100 the full control effect; nearly all actives have a fitted effect of over 55% in size
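Step one: seed 2,000 cells per well. Step two: pin-transfer compound or DMSO alongside 5-fluorouridine. Step three: incubate 16 hr, 37 °C, 5% CO2. Step four: add ONE-Glo, wait 30 min, read luminescence.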
ELG1 FLuc counter – luciferase inhibition in cell-free luciferin readout for ELG1 hits. hit rate 3% among 350. cell-free firefly luciferase luminescence counter-screen, ViewLux. shares compounds with ELG1 repair inh. Potency, µM (highest dose often 46.1 µM), without a hit: at the top dose activity change, negative = inhibition, usual class: inhibitors; further: potency means the concentration at half of the fitted maximal effect; on the % scale 0 is the no-effect control and ±100 the full control effect
ELG1-Luc inh – human ELG1 repair inhibition, luciferase-tagged ELG1 confirmation | shares compounds with ELG1 repair inh | HEK293T ELG1-luciferase levels, luminescence; cells co-treated with 5-fluorouridine | Potency, µM (titrated, usually from 46.1 µM), for inactives: at the top dose activity change, negative = inhibition, actives largely listed as inhibitors | hit rate 68% among 670 | AID 624248; further: potency means the concentration at half of the fitted maximal effect; on the % scale 0 is the no-effect control and ±100 the full control effect; nearly all actives have a fitted effect of over 55% in size
Target sequence (Q96QE3 whole entry, looked up): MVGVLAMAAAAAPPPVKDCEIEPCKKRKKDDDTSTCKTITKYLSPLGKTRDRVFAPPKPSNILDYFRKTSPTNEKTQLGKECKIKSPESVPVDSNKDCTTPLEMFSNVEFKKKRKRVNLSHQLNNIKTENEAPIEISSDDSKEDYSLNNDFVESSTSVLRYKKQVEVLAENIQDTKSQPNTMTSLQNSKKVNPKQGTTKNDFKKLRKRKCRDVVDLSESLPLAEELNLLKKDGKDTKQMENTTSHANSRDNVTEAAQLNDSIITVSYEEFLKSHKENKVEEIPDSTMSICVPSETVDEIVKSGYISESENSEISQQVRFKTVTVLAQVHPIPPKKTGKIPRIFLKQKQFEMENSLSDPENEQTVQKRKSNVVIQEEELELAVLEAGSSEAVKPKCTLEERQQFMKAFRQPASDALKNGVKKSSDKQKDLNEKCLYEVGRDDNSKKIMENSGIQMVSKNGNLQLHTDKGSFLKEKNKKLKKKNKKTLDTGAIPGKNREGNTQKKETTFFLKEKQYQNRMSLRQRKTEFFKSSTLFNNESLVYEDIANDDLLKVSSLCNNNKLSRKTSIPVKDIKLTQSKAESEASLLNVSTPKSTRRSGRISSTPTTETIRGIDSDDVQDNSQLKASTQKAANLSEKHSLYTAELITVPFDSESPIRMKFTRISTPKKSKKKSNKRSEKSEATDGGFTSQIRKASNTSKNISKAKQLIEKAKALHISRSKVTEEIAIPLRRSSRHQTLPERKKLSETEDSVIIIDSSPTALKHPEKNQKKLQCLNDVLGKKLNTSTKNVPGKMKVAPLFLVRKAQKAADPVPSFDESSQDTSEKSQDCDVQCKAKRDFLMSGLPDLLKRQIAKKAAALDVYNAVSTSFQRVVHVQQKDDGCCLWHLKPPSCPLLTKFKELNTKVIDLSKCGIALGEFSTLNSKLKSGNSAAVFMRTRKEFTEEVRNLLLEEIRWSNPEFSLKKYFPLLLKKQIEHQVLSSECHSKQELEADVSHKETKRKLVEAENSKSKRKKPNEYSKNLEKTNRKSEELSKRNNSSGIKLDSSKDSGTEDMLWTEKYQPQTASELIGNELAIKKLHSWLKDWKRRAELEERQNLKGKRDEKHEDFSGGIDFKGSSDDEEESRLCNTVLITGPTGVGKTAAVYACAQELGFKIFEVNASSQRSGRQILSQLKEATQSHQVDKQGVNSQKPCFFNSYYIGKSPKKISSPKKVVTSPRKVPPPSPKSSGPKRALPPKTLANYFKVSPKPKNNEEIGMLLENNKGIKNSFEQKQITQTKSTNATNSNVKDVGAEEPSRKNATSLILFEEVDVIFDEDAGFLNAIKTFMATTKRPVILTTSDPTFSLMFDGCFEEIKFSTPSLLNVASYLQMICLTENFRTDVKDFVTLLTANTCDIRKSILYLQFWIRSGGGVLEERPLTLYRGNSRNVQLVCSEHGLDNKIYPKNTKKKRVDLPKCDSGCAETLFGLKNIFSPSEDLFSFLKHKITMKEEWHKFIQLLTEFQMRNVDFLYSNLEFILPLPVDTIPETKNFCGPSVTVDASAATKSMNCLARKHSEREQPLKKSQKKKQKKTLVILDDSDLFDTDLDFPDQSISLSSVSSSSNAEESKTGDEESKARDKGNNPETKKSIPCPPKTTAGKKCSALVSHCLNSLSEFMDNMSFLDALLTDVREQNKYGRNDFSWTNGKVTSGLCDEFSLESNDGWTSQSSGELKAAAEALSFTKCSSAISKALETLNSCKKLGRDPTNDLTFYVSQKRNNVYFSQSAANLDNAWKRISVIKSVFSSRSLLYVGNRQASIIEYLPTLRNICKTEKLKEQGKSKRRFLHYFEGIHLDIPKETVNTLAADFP
ELG1 MMS Luc – MMS-stimulated human ELG1 repair inhibition, confirmed | shares compounds with ELG1 repair inh | Potency, µM (highest dose often 46.1 µM), for inactives: at the top dose activity change, negative = inhibition, actives largely listed as inhibitors | HEK293T luciferase-tagged ELG1 level, MMS stimulated | hit rate 53% among 670; further: potency means the concentration at half of the fitted maximal effect; on the % scale 0 is the no-effect control and ±100 the full control effect; nearly all actives have a fitted effect of over 60% in size
ELG1 5-FU – confirmation of ELG1 repair inhibitors: viability with 5FU. cell viability with 5-FU, ELG1-dependent repair. shares compounds with ELG1 repair inh. Potency, µM (highest dose often 46.1 µM), for inactives: at the highest dose activity change, negative = viability loss, usual class: cytotoxic. 670 tested, under 10 active;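 further: ELG1-luc HEK293T cells cotreated with 5-fluorouridine at 10 µM final; potency means the concentration at half of the fitted maximal effect; viability measured 16 h after compound addition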
ELG1 MMS cell – confirmation of ELG1 repair inhibitors: viability with MMS; shares compounds with ELG1 repair inh; Cell viability with MMS, ELG1-dependent DNA repair; Potency, µM (series often up to 46.1 µM), without a hit: at the top dose activity change, negative = viability loss, most hits filed as cytotoxic; hit rate 33% among 670;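 further: ELG1-luc HEK293T cells co-treated with 10 µM MMS; potency means the concentration at half of the fitted maximal effect; viability read 16 h after compound addition; on the % scale 0 is the no-effect control and ±100 the full control effect; nearly all actives have a fitted effect of over 60% in size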
Cell viab unstim – unstimulated viability counter-screen for ELG1 repair hits | shares compounds with ELG1 repair inh | cell viability counter-screen, unstimulated, luminescence | Potency, µM (titrated, usually from 45.9 µM), for the others: at the top dose activity change, negative = loss of viability, hits mostly cytotoxic | hit rate 8% among 900;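 further: potency means the concentration at half of the fitted maximal effect; compound exposure lasted 16 hours before reading; on the % scale 0 is the no-effect control and ±100 the full control effect; nearly all actives have a fitted effect of over 55% in size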
FLuc enzyme – inhibits purified firefly luciferase, counter-screen for ELG1 hits | shares compounds with ELG1 repair inh | purified firefly luciferase, luminescence counter-screen | Potency, µM (doses to about 57.5 µM), without a hit: at the highest dose activity, negative = inhibition, most hits filed as inhibitors | hit rate 10% among 350 | AID 624253; further: potency means the concentration at half of the fitted maximal effect; on the % scale 0 is the no-effect control and ±100 the full control effect
Active calls of the source: *; i = inactive; u = inconclusive; x = not tested or not shown. Unless noted, the call rests on the fitted dose curve; in most records, active means well fitted curve in the direction sought with a large enough effect; inconclusive means small, poorly fitted or top-dose-only effect, or another doubt; inactive means no such curve, though single readings can be large; an effect the other way counts as inactive or inconclusive.

SMILES | FUS yeast rescue | TRPV1 ag | Giardia killer | TRPV1 PAM | ELG1 repair inh | others
CCOc1cc(N2CCOCC2)c(OCC)cc1NC(=O)c1nn(CC)c(=O)c2ccccc12 | x | 0 | 21 | 8 | 2.3µM* | ELG1-Luc inh=2.2µM*;ELG1 MMS Luc=14µM*;ELG1 5-FU=-9%;ELG1 MMS cell=u;Cell viab unstim=u
CCCCN(C(=O)c1oc2ccc(OCC)cc2c1C)c1c(N)n(CCCC)c(=O)[nH]c1=O | x | -2 | -5 | 3 | 27%
COC(=O)c1ccc(Cl)c(NC(=O)NC23CC4CC(CC(C4)C2)C3)c1 | i | 2 | 2 | -2 | 21µM*
COc1ccc2cc3c(N)nn(C(=O)c4ccc(F)cc4)c3nc2c1 | i | -1 | -11 | -10 | 4.1µM* | ELG1-Luc inh=2.5µM*;ELG1 MMS Luc=4.4µM*;ELG1 5-FU=8%;ELG1 MMS cell=5%;Cell viab unstim=-4%
Cc1cccc(NC(=O)Cn2c(=O)n(Cc3ccccc3)c(=O)c3sc4ccccc4c32)c1 | i | x | x | x | x
Cc1cccc(Oc2nc3c(c(=O)n(C)c(=O)n3C)n2C)c1 | i | 4 | -12 | 22 | u
Cc1ccccc1NC(=O)CSc1nc2ccccc2o1 | i | -3 | -6 | 24 | u | ELG1 FLuc counter=64%;Cell viab unstim=u;FLuc enzyme=-6%
CCOC(=O)c1ccc(NC(=O)Cn2c(=O)cc(C)c3c(C)nn(-c4ccc(CC)cc4)c32)cc1 | i | x | x | x | x
Cc1ccc(NC(=O)c2nc[nH]c2C(=O)N2CCN(C(=O)OC(C)(C)C)CC2)cc1 | i | 4 | -1 | -2 | u
CCc1cccc(NC(=O)Cn2cc(C=O)c3ccccc32)c1 | i | -6 | u | -29 | 3.7µM* | ELG1-Luc inh=u;ELG1 MMS Luc=2.5µM*;ELG1 5-FU=1%;ELG1 MMS cell=2.8µM*;Cell viab unstim=-18%
COc1ccc(-c2n[nH]c(C)c2-c2ccc(Cl)cc2)c(O)c1 | i | 11 | 5 | 7 | 0%
Cc1cc(C(=O)Nc2ccc(Br)cn2)sc1C | i | 83* | 10 | -5 | u | Cell viab unstim=u
COc1ccccc1CNC(=O)C1CCN(c2ncnc3c2nc2n3CCCCC2)CC1 | i | -10 | -3 | 4 | u
CC(=O)OCC1=C[C@H]2[C@@H]3C(C)(C)[C@]3(OC(C)=O)C[C@@H](C)[C@]2(O)[C@@H]2C=C(C)C(=O)[C@@]2(O)C1 | x | x | x | x | x | Cell viab unstim=u
CC1=C(C(=O)OCc2ccc3c(c2)OCO3)C(c2ccc(F)cc2)NC(=O)N1 (stereo not drawn) | i | -6 | 31 | 10 | 1.3µM* | ELG1 FLuc counter=u;ELG1-Luc inh=0.89µM*;ELG1 MMS Luc=4.5µM*;ELG1 5-FU=-1%;ELG1 MMS cell=u;Cell viab unstim=u;FLuc enzyme=-7%
O=C(Nc1ccc(Cl)c(C(F)(F)F)c1)C(Cc1ccccc1)NS(=O)(=O)c1cccc2nsnc12 (stereo not drawn) | i | x | x | x | x
CSc1ncc(C(=O)Nc2cc(Cl)ccc2C)c(-c2ccccc2)n1 | i | x | x | x | x
CCN(CC)Cc1c(O)ccc2c([N+](=O)[O-])c(C)n(-c3ccc(OC)cc3)c12 | i | -5 | 8 | 2 | 2.3µM* | ELG1-Luc inh=4µM*;ELG1 MMS Luc=u;ELG1 5-FU=-7%;ELG1 MMS cell=-9%;Cell viab unstim=-14%
CN(C)S(=O)(=O)c1ccc(NC(=O)c2cc(-c3cccs3)nc3ccccc23)cc1 | x | 8 | 3 | -10 | 3.7µM* | ELG1-Luc inh=u;ELG1 MMS Luc=u;ELG1 5-FU=3%;ELG1 MMS cell=-12%;Cell viab unstim=u
CN(C)S(=O)(=O)c1cccc(CSCc2cccc(S(=O)(=O)N(C)C)c2)c1 | i | 12 | -12 | 5 | 1.3µM* | ELG1-Luc inh=u;ELG1 MMS Luc=1.1µM*;ELG1 5-FU=-13%;ELG1 MMS cell=1.1µM*;Cell viab unstim=u
Cc1c(C(=O)Nc2nccs2)oc2ccc(Br)cc12 | x | x | -10 | x | u | Cell viab unstim=-8%
C=CCC[C@@H](Cc1ccc(F)cc1)C(=O)OC[C@H](Cc1c[nH]c2ccccc12)NC(=O)[C@H](CC=C)CC(=O)N(CCO)Cc1ccccc1 | u | x | -11 | x | 18µM*
O=C(COc1ccc(C(=O)NCC2CCCO2)cc1)Nc1cccc(C(F)(F)F)c1 (stereo not drawn) | i | 1 | 0 | -10 | 3.3µM* | ELG1-Luc inh=u;ELG1 MMS Luc=u;ELG1 5-FU=11%;ELG1 MMS cell=u;Cell viab unstim=-4%
COc1cc(/C=N/NC(=O)Nc2cccc3nsnc23)cc(OC)c1OC | i | 1 | -21 | -8 | 2.3µM* | ELG1-Luc inh=1.6µM*;ELG1 MMS Luc=u;ELG1 5-FU=u;ELG1 MMS cell=-10%;Cell viab unstim=u
CCOc1ccc2cc(C#N)c(SCC(=O)N3CCOCC3)nc2c1 | i | -4 | -3 | 5 | u | ELG1 FLuc counter=85%;Cell viab unstim=u;FLuc enzyme=6%
SMILES | FUS yeast rescue | TRPV1 ag | Giardia killer | TRPV1 PAM | ELG1 repair inh | others
c1ccc(CN2CCN(c3nc4ccccc4c4ccccc34)CC2)cc1 | i | 18 | -9 | -6 | -17%
Cc1ccc(N2CC(NC(=O)CCc3ccccc3)CC2=O)cc1C (stereo not drawn) | i | x | x | x | x
[N-]=[N+]=Nc1nc2c(N)ncnc2n1C1OC(CO)C(O)C1O (stereo not drawn) | x | x | x | x | x | ELG1-Luc inh=3.5µM*;ELG1 MMS Luc=4µM*;ELG1 5-FU=u;ELG1 MMS cell=u;Cell viab unstim=7.9µM*
COCC(C)OC(=O)c1c(N)n(CC(C)C)c2nc3ccccc3nc12 (stereo not drawn) | u | -2 | 14 | 14 | 3.7µM* | ELG1-Luc inh=5µM*;ELG1 MMS Luc=-20%;ELG1 5-FU=u;ELG1 MMS cell=0%;Cell viab unstim=-1%
COCCNC(=O)c1cn(C)c2ccc(S(=O)(=O)N3CCCCC3)cc2c1=O | i | 0 | 9 | 27 | 2.9µM* | ELG1-Luc inh=u;ELG1 MMS Luc=u;ELG1 5-FU=-2%;ELG1 MMS cell=-15%;Cell viab unstim=u
O=C1/C(=C/c2ccc(O)c(O)c2)Oc2ccccc21 | x | x | x | x | x | Cell viab unstim=-12%
COc1cccc(C(=O)N2CCCCC2CCN2CCCCC2)c1 (stereo not drawn) | i | x | x | x | x
O=C(Cc1ccccc1)N(Cc1cccnc1)c1nc2c(F)cccc2s1 | i | x | x | x | x
